Compound activity (PubChem BioAssay)
Sampled rows, rich in hits. Any-hit rate of the full collection: about 2.8%.
PAFAH1B3 inh: inhibitors of human PAFAH1B3 | Q15102 | recombinant PAFAH1B3, FP-rhodamine probe, fluorescence polarization | inhibition, % at 3.39 µM | hit rate 0.28% among 340,000;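 active = inhibition above the screen-wide average of all tested compounds plus 3 SD, cut at about 25% in these data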
Target sequence (Q15102 whole entry, looked up): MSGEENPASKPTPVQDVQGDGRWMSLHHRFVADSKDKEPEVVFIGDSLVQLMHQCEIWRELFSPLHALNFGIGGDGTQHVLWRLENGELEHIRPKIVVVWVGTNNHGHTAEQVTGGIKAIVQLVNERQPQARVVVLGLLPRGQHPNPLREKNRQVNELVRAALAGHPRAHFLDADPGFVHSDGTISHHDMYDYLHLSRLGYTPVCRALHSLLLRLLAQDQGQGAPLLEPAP
HTRA1 inhibitor: blocks human HTRA1 serine peptidase; recombinant HTRA1, FP-rhodamine activity-based probe, fluorescence polarization; inhibition, % at 5.96 µM; hit rate 0.5% among 340,000; in the data active = inhibition above about 36%
DAGLB inh: blocks human DAGLB lipase activity; HEK293T DAGLB membrane lysate, EnzChek fluorogenic substrate; inhibition, % at 5.17 µM; AID 504411; hit rate 0.059% among 340,000; in the data active = inhibition above about 34%
PAFAH1B2 inh: blocks human PAF acetylhydrolase 1b catalytic subunit 2; P68402; recombinant PAFAH1B2, FP-rhodamine activity probe, fluorescence polarization; inhibition, % at 3.39 µM; hit rate 1.2% among 340,000; AID 492953;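 active = inhibition above the mean of all tested compounds plus 3 SD, cut at about 24% in these data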
Target sequence (P68402 whole entry, looked up): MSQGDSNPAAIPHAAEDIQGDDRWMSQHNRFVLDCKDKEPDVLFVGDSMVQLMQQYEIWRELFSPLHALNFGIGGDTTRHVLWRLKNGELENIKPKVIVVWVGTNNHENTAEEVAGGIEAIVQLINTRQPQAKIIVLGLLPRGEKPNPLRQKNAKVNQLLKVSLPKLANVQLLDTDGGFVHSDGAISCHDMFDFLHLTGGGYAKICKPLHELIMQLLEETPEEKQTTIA
pPAFAH inh: pPAFAH (human) enzyme inhibition. inhibition, % at 3.39 µM. hit rate 1.5% among 330,000. recombinant pPAFAH, FP-rhodamine probe fluorescence polarization. AID 463082. Q13093;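 active = inhibition above the mean inhibition across the screen plus 3 SD, cut at about 25% in these data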;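 note: inhibitors block binding of the rhodamine activity-based probe so polarization drops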
PAFAH2 inh: inhibitors of human PAFAH2. recombinant PAFAH2, FP-rhodamine activity probe, fluorescence polarization. inhibition, % at 3.39 µM. hit rate 0.99% among 340,000;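 active = inhibition above the mean over all tested compounds plus 3 SD, cut at about 30% in these data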;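 note: inhibitors block probe labeling of enzyme so polarization drops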
HTRA1 conf: HTRA1 (human) inhibition, confirmation | hit rate 66% among 1,600 | recombinant HTRA1, FP-rhodamine activity-based probe, fluorescence polarization | shares compounds with HTRA1 inhibitor | inhibition, % at 5.96 µM | AID 540248;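 active = mean inhibition over three repeats above a set limit taken from the earlier primary screen, cut at about 37% in these data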;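 note: inhibitors block probe binding so polarization drops and inhibition rises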
Each line names hits and unclear results; the compound was inactive in the other large screens (follow-up assays come after a bar, where shown).

Cc1ccc(S(=O)(=O)NCC2CCC(C(=O)NC3CCCCC3)CC2)cc1 (stereo not given)	none
O=[N+]([O-])c1ccc(N/N=C/c2ccc[nH]2)cc1	HTRA1 inhibitor 45 | HTRA1 conf 57
CCCCNC(=O)Nc1nc2ccc(CC)cc2s1	none
Cc1cc(C)c(S(=O)(=O)NCCn2c(C)cc3ccccc32)c(C)c1	HTRA1 inhibitor 66 | HTRA1 conf inactive
COc1cccc(/C=N/NC(=O)N/N=C/c2cccc(OC)c2O)c1O	HTRA1 inhibitor 59.7 | HTRA1 conf 85.3
FC(F)(F)c1ccc2c(c1)C1C=CCC1C(c1ccncc1)N2 (stereo not given)	HTRA1 inhibitor 52 (no result: pPAFAH inh) | HTRA1 conf 59
CC(C)=CCCC1(C)C=Cc2c(c(C)cc3c2[nH]c2cc(O)ccc23)O1 (stereo not given)	HTRA1 inhibitor 45.7 | HTRA1 conf inactive
CCCCC(=O)NC(c1ccccc1)c1ccc2cccnc2c1O (stereo not given)	HTRA1 inhibitor 39 | HTRA1 conf 57
Oc1ccc2ccccc2c1-c1sc(Nc2ccccc2)n[n+]1-c1ccc(F)cc1	none
COC(=O)c1[nH]c(C)c(/C(O)=C2\C(=O)C(=O)N(CCN3CCOCC3)C2c2ccco2)c1C (stereo not given)	none
CCN(CC)S(=O)(=O)c1ccc(O)c(C(=O)OCC(=O)Nc2cc(C)c(C)cc2[N+](=O)[O-])c1	none
COc1ccc(OCC(=O)O/N=C(\N)Cc2cccs2)cc1	none
O=C(N/N=C/c1sc(N2CCOCC2)nc1-c1ccccc1)c1cccc(S(=O)(=O)N2CCCC2)c1	HTRA1 inhibitor 45.7 | HTRA1 conf 63.4
Cc1ccc(C(=O)OCC(=O)N2CCC(C)CC2)cc1S(=O)(=O)N1CCCCC1	none
CN(C)S(=O)(=O)c1cccc(NC(=S)N/N=C/c2ccc(O)c(O)c2O)c1	HTRA1 inhibitor 45 (no result: pPAFAH inh) | HTRA1 conf 49
COc1ccc(Cl)cc1NC(=O)COC(=O)C1=NNC(=O)CC1	none
NNC(=O)c1oc2nc(-c3cccs3)cc(-c3ccco3)c2c1N	HTRA1 inhibitor 57, pPAFAH inh 32 | HTRA1 conf 48
CCCCC(=O)NC(c1ccccc1Cl)c1ccc2cccnc2c1O (stereo not given)	HTRA1 inhibitor 57 | HTRA1 conf 52
CCC1=NN2C(=N)/C(=C\c3cccn3-c3ccc(C)c(C)c3)C(=O)N=C2S1	none
O=C(N/N=C/c1ccc(O)c(O)c1)NC12CC3CC(CC(C3)C1)C2	HTRA1 inhibitor 68 | HTRA1 conf 82
O=c1ccc2[n+]([O-])c3ccc(O)cc3oc-2c1	PAFAH1B3 inh 149, HTRA1 inhibitor 141, PAFAH1B2 inh 136, PAFAH2 inh 155 (no result: pPAFAH inh) | HTRA1 conf active
COc1cc(/C=N/NC(=S)Nc2cccc(S(=O)(=O)N(C)C)c2)cc(OC)c1O	none
O=C(N/N=C/c1cc(Br)c(O)c(Br)c1O)c1ccc2c(c1)OCCO2	HTRA1 inhibitor 44 | HTRA1 conf 41
CCOc1ccc(NC(=O)CN(C)C(=O)c2cc(-c3ccco3)nc3ccccc23)cc1OCC	none (no result: pPAFAH inh)
C(=N\Nc1nc2ccccc2[nH]1)/c1cccc2cccnc12	HTRA1 inhibitor 49.1 | HTRA1 conf 54.5
O=C(Nc1nc(-c2ccccn2)cs1)C1CC1	none
Cc1cccc2sc(NNC(=O)c3ccc(S(=O)(=O)N4CCc5ccccc5C4)cc3)nc12	HTRA1 inhibitor 45 | HTRA1 conf inactive
CCOC(=O)N1CCN(C(=O)c2cccc(S(=O)(=O)Nc3ccccc3Cl)c2)CC1	none
Nc1ccc(Nc2ccccc2N)cc1	HTRA1 inhibitor 64 | HTRA1 conf 83
O=C(COC(=O)c1ccccc1F)NCc1ccc2c(c1)OCO2	none
O=C(Nc1ccc(N2CCCC2)cc1)c1cc(Cl)ccc1Cl	HTRA1 inhibitor 59 | HTRA1 conf inactive
COc1ccc(NC(=O)CC2Nc3cccc4cccc(c34)NC2=O)cc1 (stereo not given)	HTRA1 inhibitor 52 | HTRA1 conf inactive
CCOC(=O)Cn1ccc(NC(=O)COc2ccc(F)cc2F)n1	none
Cc1ccccc1N=Cc1cc2c(cc1[N+](=O)[O-])OCO2	none
Cc1c(NC(=O)c2c(N)sc3c2CCCC3)c(=O)n(-c2ccccc2)n1C	none
Cc1cc2cc(CNS(=O)(=O)c3ccc4ccccc4c3)ccc2n1C	HTRA1 inhibitor 67 | HTRA1 conf inactive
CCCCCCC(=O)N/N=C/c1ccc(Br)cc1	none
O=C(/C=C/c1ccccc1)NCCOc1ccccc1	none
COc1ccc(N(C(=O)c2cnccn2)C(C(=O)NC2CCCCC2)c2ccccc2)cc1 (stereo not given)	none
CCCCCC(O)CCCC(=O)O (stereo not given)	none (no result: pPAFAH inh)
CN1CCN(C2=C(Cl)C(=O)c3ccccc3C2=O)CC1	PAFAH1B3 inh 66, HTRA1 inhibitor 50, PAFAH1B2 inh 39, PAFAH2 inh 57 (no result: pPAFAH inh) | HTRA1 conf 48
Nc1c(Cl)ncnc1N/N=C/c1ccccn1	none (no result: PAFAH1B3 inh, HTRA1 inhibitor, DAGLB inh, PAFAH1B2 inh, PAFAH2 inh)
CCN(C(=O)c1c([N+](=O)[O-])cnn1C)c1ccccc1	HTRA1 inhibitor 37 (no result: PAFAH1B3 inh, PAFAH1B2 inh, pPAFAH inh, PAFAH2 inh) | HTRA1 conf inactive
CC(=O)c1cccc(NC(=O)C(C)OC(=O)CCN=C2NS(=O)(=O)c3ccccc32)c1 (stereo not given)	PAFAH1B3 inh 86, HTRA1 inhibitor 90, PAFAH1B2 inh 106, PAFAH2 inh 106 | HTRA1 conf inactive
O=C(Oc1ccc(Cl)c2cccnc12)c1ccco1	HTRA1 inhibitor 72.2 | HTRA1 conf 75.5
O=[N+]([O-])c1ccc(NC(c2ccccc2)c2ccc3cccnc3c2O)cc1 (stereo not given)	HTRA1 inhibitor 36 (no result: pPAFAH inh) | HTRA1 conf 40
Cc1ccccc1-c1ccc(Nc2ccc(N3CCOCC3)cc2)nn1	HTRA1 inhibitor 45 | HTRA1 conf 54
Oc1ccc(Br)cc1CNc1cccc2cccnc12	HTRA1 inhibitor 45.0 | HTRA1 conf inactive
CCCCC(=O)NC(c1ccc(C(C)C)cc1)c1ccc2cccnc2c1O (stereo not given)	HTRA1 inhibitor 56 | HTRA1 conf 53
O=C(/C=C/c1ccc(O)c(O)c1)c1ccccc1O	HTRA1 inhibitor 60 | HTRA1 conf 68
O=C(CN(Cc1ccco1)C(=O)c1cccc(F)c1)Nc1ccccc1C(F)(F)F	none
O=C(NNc1ccccc1[N+](=O)[O-])Nc1ccc(Cl)c(Cl)c1	none
COc1ccccc1NC(=O)COC(=O)c1ccc2c(c1)OCCO2	none
COc1ccc(O)c(/C=N/NC(=S)Nc2cccc(S(=O)(=O)N(C)C)c2)c1	HTRA1 inhibitor 38 | HTRA1 conf inactive
Cc1ccc(S(=O)(=O)N(C)C[C@H]2Oc3cc(C#Cc4ccccc4)ccc3S(=O)(=O)N([C@H](C)CO)C[C@@H]2C)cc1	none (no result: PAFAH1B3 inh, PAFAH1B2 inh, pPAFAH inh, PAFAH2 inh)
